# Publication PMC11006913
# Assays:
# Assay in all cases: PBM; 200 nM protein, PBS
# Settings in all cases: dsDNA, one strand shown
# SHOX = SHOX (Homo sapiens, UniProt O15266 103-189, R173C)
# HOXB6 [1] = target: HOXB6 (Homo sapiens, UniProt P17509 132-218, K202E)
# VAX1 = VAX1 (Homo sapiens, UniProt Q5SQQ9 86-172, K157R)
# HOXB6 [2] = target: HOXB6 (Homo sapiens, UniProt P17509 132-218)
# HOXA2 [3] = target: HOXA2 (Homo sapiens, UniProt O43364 129-215, R185T)
# HOXA2 [4] = target: HOXA2 (Homo sapiens, UniProt O43364 129-215, R185K)
# HOXA2 [5] = target: HOXA2 (Homo sapiens, UniProt O43364 129-215, Y150S)
# HOXA2 [6] = target: HOXA2 (Homo sapiens, UniProt O43364 129-215)
# HESX1 [7] = target: HESX1 (Homo sapiens, UniProt Q9UBX0 95-180, R165K)
# HESX1 [8] = target: HESX1 (Homo sapiens, UniProt Q9UBX0 95-180)
# HESX1 [9] = target: HESX1 (Homo sapiens, UniProt Q9UBX0 95-180, F115L)
# PRRX1 = PRRX1 (Homo sapiens, UniProt P54821 80-166, F113S)
# HOXB9 [10] = target: HOXB9 (Homo sapiens, UniProt P17482 171-250)
# MSX2 [11] = target: MSX2 (Homo sapiens, UniProt P35548 130-214, R199I)
# MSX2 [12] = target: MSX2 (Homo sapiens, UniProt P35548 130-214)
# HOXB9 [13] = target: HOXB9 (Homo sapiens, UniProt P17482 171-250, R186Q)
# MSX2 [14] = target: MSX2 (Homo sapiens, UniProt P35548 130-214, F161Y)
# PROP1 [15] = target: PROP1 (Homo sapiens, UniProt O75360 56-141)
# PROP1 [16] = target: PROP1 (Homo sapiens, UniProt O75360 56-141, R99H)
# PROP1 [17] = target: PROP1 (Homo sapiens, UniProt O75360 56-141, F88S)
# Chain of PROP1 (Homo sapiens, UniProt O75360 56-141, F88S) (O75360 56-141 F88S): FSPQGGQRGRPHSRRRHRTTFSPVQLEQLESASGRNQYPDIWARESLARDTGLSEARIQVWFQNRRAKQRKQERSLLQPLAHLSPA
# Chain of VAX1 (Q5SQQ9 86-172 K157R): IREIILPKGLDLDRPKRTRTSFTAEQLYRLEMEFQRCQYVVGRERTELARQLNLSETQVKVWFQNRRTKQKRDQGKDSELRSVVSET
# Chain of HOXB6 (Homo sapiens, UniProt P17509 132-218, K202E) (P17509 132-218 K202E): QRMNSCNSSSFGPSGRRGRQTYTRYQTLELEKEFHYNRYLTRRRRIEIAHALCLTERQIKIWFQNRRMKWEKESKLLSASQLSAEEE
# Chain of HESX1 (Homo sapiens, UniProt Q9UBX0 95-180, F115L) (Q9UBX0 95-180 F115L): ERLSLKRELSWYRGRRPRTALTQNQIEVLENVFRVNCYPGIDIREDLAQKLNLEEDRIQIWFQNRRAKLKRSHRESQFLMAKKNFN
# Chain of PROP1 (Homo sapiens, UniProt O75360 56-141, R99H) (O75360 56-141 R99H): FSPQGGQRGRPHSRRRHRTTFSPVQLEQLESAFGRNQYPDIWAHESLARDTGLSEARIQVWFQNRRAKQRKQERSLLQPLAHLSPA
# Chain of HESX1 (Homo sapiens, UniProt Q9UBX0 95-180) (Q9UBX0 95-180): as the sequence (Q9UBX0 95-180 F115L) above, with L21F counted along it
# Chain of HOXB6 (Homo sapiens, UniProt P17509 132-218) (P17509 132-218): as the sequence (P17509 132-218 K202E) above, with E71K counted along it
# Chain of HESX1 (Homo sapiens, UniProt Q9UBX0 95-180, R165K) (Q9UBX0 95-180 R165K): as the sequence (Q9UBX0 95-180 F115L) above, with L21F, R71K counted along it
# Chain of PRRX1 (P54821 80-166 F113S): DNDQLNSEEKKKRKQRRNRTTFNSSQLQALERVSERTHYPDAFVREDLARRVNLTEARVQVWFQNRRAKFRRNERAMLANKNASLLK
# Chain of PROP1 (Homo sapiens, UniProt O75360 56-141) (O75360 56-141): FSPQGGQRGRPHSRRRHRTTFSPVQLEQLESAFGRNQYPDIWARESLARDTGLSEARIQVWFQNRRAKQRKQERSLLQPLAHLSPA
# Chain of HOXB9 (Homo sapiens, UniProt P17482 171-250) (P17482 171-250): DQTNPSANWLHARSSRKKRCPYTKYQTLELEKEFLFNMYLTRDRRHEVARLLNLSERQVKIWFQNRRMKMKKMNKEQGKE
# Chain of HOXB9 (Homo sapiens, UniProt P17482 171-250, R186Q) (P17482 171-250 R186Q): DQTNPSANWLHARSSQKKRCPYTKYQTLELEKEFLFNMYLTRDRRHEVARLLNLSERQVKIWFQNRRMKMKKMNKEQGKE
# Chain of MSX2 (Homo sapiens, UniProt P35548 130-214, R199I) (P35548 130-214 R199I): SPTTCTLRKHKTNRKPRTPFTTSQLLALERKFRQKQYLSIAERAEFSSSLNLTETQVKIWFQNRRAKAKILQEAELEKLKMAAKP
# Chain of HOXA2 (Homo sapiens, UniProt O43364 129-215) (O43364 129-215): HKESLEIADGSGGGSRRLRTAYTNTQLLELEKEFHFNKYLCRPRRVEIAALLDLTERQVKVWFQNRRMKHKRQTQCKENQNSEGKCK
# Chain of HOXA2 (Homo sapiens, UniProt O43364 129-215, R185T) (O43364 129-215 R185T): as the sequence (O43364 129-215) above, with R57T counted along it
# Chain of SHOX (O15266 103-189 R173C): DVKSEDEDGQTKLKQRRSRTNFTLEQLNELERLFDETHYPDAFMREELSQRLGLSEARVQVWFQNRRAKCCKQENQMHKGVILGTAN
# Chain of MSX2 (Homo sapiens, UniProt P35548 130-214, F161Y) (P35548 130-214 F161Y): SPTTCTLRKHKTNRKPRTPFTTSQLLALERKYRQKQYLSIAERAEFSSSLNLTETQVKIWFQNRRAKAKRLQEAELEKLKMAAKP
# Chain of MSX2 (Homo sapiens, UniProt P35548 130-214) (P35548 130-214): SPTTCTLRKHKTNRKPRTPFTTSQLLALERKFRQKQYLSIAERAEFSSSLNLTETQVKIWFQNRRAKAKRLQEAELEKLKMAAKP
# Chain of HOXA2 (Homo sapiens, UniProt O43364 129-215, R185K) (O43364 129-215 R185K): as the sequence (O43364 129-215) above, with R57K counted along it
# Chain of HOXA2 (Homo sapiens, UniProt O43364 129-215, Y150S) (O43364 129-215 Y150S): as the sequence (O43364 129-215) above, with Y22S counted along it
sequence,measurement,setting,value
CGGTCCAA,binding signal,SHOX,"7.18 upbm affinity estimate (log intensity, higher = more binding, comparable within an allelic series)"
ACGGCGGC,binding signal,HOXB6 [1],"8.91 upbm affinity estimate (log intensity, higher = more binding, comparable within an allelic series)"
same,binding signal,VAX1,"7.25 upbm affinity estimate (log intensity, higher = more binding, comparable within an allelic series)"
same,binding signal,HOXB6 [2],"9.12 upbm affinity estimate (log intensity, higher = more binding, comparable within an allelic series)"
GCACTTAA,binding signal,HOXB6 [1],"9.75 upbm affinity estimate (log intensity, higher = more binding, comparable within an allelic series)"
same,binding signal,HOXA2 [3],"10.2 upbm affinity estimate (log intensity, higher = more binding, comparable within an allelic series)"
same,binding signal,HOXA2 [4],"12.3 upbm affinity estimate (log intensity, higher = more binding, comparable within an allelic series)"
same,binding signal,HOXA2 [5],"10.8 upbm affinity estimate (log intensity, higher = more binding, comparable within an allelic series)"
same,binding signal,HOXA2 [6],"10.4 upbm affinity estimate (log intensity, higher = more binding, comparable within an allelic series)"
same,binding signal,HOXB6 [2],"10.9 upbm affinity estimate (log intensity, higher = more binding, comparable within an allelic series)"
CCAGCGCG,binding signal,HESX1 [7],"6.43 upbm affinity estimate (log intensity, higher = more binding, comparable within an allelic series)"
same,binding signal,HESX1 [8],"6.41 upbm affinity estimate (log intensity, higher = more binding, comparable within an allelic series)"
same,binding signal,HESX1 [9],"6.43 upbm affinity estimate (log intensity, higher = more binding, comparable within an allelic series)"
CCGCGTCG,binding signal,HESX1 [7],"6.63 upbm affinity estimate (log intensity, higher = more binding, comparable within an allelic series)"
same,binding signal,HESX1 [8],"6.33 upbm affinity estimate (log intensity, higher = more binding, comparable within an allelic series)"
same,binding signal,HESX1 [9],"6.48 upbm affinity estimate (log intensity, higher = more binding, comparable within an allelic series)"
CGGGCTCC,binding signal,PRRX1,"8.95 upbm affinity estimate (log intensity, higher = more binding, comparable within an allelic series)"
same,binding signal,HOXB6 [1],"8.71 upbm affinity estimate (log intensity, higher = more binding, comparable within an allelic series)"
same,binding signal,HOXA2 [3],"6.41 upbm affinity estimate (log intensity, higher = more binding, comparable within an allelic series)"
same,binding signal,HOXB9 [10],"7.77 upbm affinity estimate (log intensity, higher = more binding, comparable within an allelic series)"
same,binding signal,MSX2 [11],"9.06 upbm affinity estimate (log intensity, higher = more binding, comparable within an allelic series)"
same,binding signal,HOXA2 [4],"9.88 upbm affinity estimate (log intensity, higher = more binding, comparable within an allelic series)"
same,binding signal,MSX2 [12],"8.79 upbm affinity estimate (log intensity, higher = more binding, comparable within an allelic series)"
same,binding signal,HOXB9 [13],"7.82 upbm affinity estimate (log intensity, higher = more binding, comparable within an allelic series)"
same,binding signal,MSX2 [14],"8.87 upbm affinity estimate (log intensity, higher = more binding, comparable within an allelic series)"
same,binding signal,HOXA2 [5],"10.2 upbm affinity estimate (log intensity, higher = more binding, comparable within an allelic series)"
same,binding signal,HOXA2 [6],"6.39 upbm affinity estimate (log intensity, higher = more binding, comparable within an allelic series)"
same,binding signal,VAX1,"6.27 upbm affinity estimate (log intensity, higher = more binding, comparable within an allelic series)"
same,binding signal,HOXB6 [2],"8.31 upbm affinity estimate (log intensity, higher = more binding, comparable within an allelic series)"
AATTAGCT,binding signal,HESX1 [7],"11.6 upbm affinity estimate (log intensity, higher = more binding, comparable within an allelic series)"
same,binding signal,PRRX1,"11.1 upbm affinity estimate (log intensity, higher = more binding, comparable within an allelic series)"
same,binding signal,HESX1 [8],"11.6 upbm affinity estimate (log intensity, higher = more binding, comparable within an allelic series)"
same,binding signal,MSX2 [11],"12.3 upbm affinity estimate (log intensity, higher = more binding, comparable within an allelic series)"
same,binding signal,SHOX,"9.43 upbm affinity estimate (log intensity, higher = more binding, comparable within an allelic series)"
same,binding signal,MSX2 [12],"13.3 upbm affinity estimate (log intensity, higher = more binding, comparable within an allelic series)"
same,binding signal,PROP1 [15],"11 upbm affinity estimate (log intensity, higher = more binding, comparable within an allelic series)"
same,binding signal,PROP1 [16],"10.9 upbm affinity estimate (log intensity, higher = more binding, comparable within an allelic series)"
same,binding signal,PROP1 [17],"7.6 upbm affinity estimate (log intensity, higher = more binding, comparable within an allelic series)"
same,binding signal,MSX2 [14],"12.9 upbm affinity estimate (log intensity, higher = more binding, comparable within an allelic series)"
same,binding signal,HESX1 [9],"7.79 upbm affinity estimate (log intensity, higher = more binding, comparable within an allelic series)"
same,binding signal,VAX1,"12.4 upbm affinity estimate (log intensity, higher = more binding, comparable within an allelic series)"
CTACTTAA,binding signal,PROP1 [15],"8.53 upbm affinity estimate (log intensity, higher = more binding, comparable within an allelic series)"
same,binding signal,PROP1 [16],"8.11 upbm affinity estimate (log intensity, higher = more binding, comparable within an allelic series)"
same,binding signal,PROP1 [17],"7.26 upbm affinity estimate (log intensity, higher = more binding, comparable within an allelic series)"
CGCCCGAG,binding signal,HOXB9 [10],"8.15 upbm affinity estimate (log intensity, higher = more binding, comparable within an allelic series)"
same,binding signal,PROP1 [15],"6.84 upbm affinity estimate (log intensity, higher = more binding, comparable within an allelic series)"
same,binding signal,PROP1 [16],"6.77 upbm affinity estimate (log intensity, higher = more binding, comparable within an allelic series)"
same,binding signal,HOXB9 [13],"8.29 upbm affinity estimate (log intensity, higher = more binding, comparable within an allelic series)"
same,binding signal,PROP1 [17],"6.6 upbm affinity estimate (log intensity, higher = more binding, comparable within an allelic series)"
CACTTATA,binding signal,HOXB9 [10],"10.4 upbm affinity estimate (log intensity, higher = more binding, comparable within an allelic series)"
same,binding signal,HOXB9 [13],"10.2 upbm affinity estimate (log intensity, higher = more binding, comparable within an allelic series)"
ACGGCTGG,binding signal,PROP1 [15],"6.59 upbm affinity estimate (log intensity, higher = more binding, comparable within an allelic series)"
same,binding signal,PROP1 [16],"6.78 upbm affinity estimate (log intensity, higher = more binding, comparable within an allelic series)"
same,binding signal,PROP1 [17],"6.67 upbm affinity estimate (log intensity, higher = more binding, comparable within an allelic series)"
CCCGGCGG,binding signal,PROP1 [15],"6.68 upbm affinity estimate (log intensity, higher = more binding, comparable within an allelic series)"
same,binding signal,PROP1 [16],"6.68 upbm affinity estimate (log intensity, higher = more binding, comparable within an allelic series)"
same,binding signal,PROP1 [17],"6.39 upbm affinity estimate (log intensity, higher = more binding, comparable within an allelic series)"
CACGCGTG,binding signal,PRRX1,"9.36 upbm affinity estimate (log intensity, higher = more binding, comparable within an allelic series)"
CACTTAGA,binding signal,HESX1 [7],"7.73 upbm affinity estimate (log intensity, higher = more binding, comparable within an allelic series)"
same,binding signal,HESX1 [8],"7.94 upbm affinity estimate (log intensity, higher = more binding, comparable within an allelic series)"
same,binding signal,HESX1 [9],"6.78 upbm affinity estimate (log intensity, higher = more binding, comparable within an allelic series)"
